Laboratory results taken from PubChem BioAssay AID485314 (National Center for Advancing Translational Sciences (NCATS), 2010).
The whole screen tested about 340,000 compounds, of which about 4,500 (1.3%) were called active. Another 5% or so got no clear call; they are omitted. The call rests on the fitted dose curve; in most records, active means well fitted inhibition curve with a large enough effect; inconclusive means small, poorly fitted or top-dose-only effect, or another doubt; inactive means no such curve, though single readings can be large or run the other way. The full list was thinned out, with actives kept by preference.

Target: DNA polymerase beta (Homo sapiens) (UniProt P06746)
Experiment: qHTS Assay for Inhibitors of DNA Polymerase Beta
Conditions: Pol beta primer extension/strand displacement, fluorescence kinetic; series mostly up to 114 µM; activity change, negative = inhibition: at the top concentration
Excerpt: The base excision repair system in human cells is a target for therapeutic modulation of the response to irradiation treatment and DNA-damaging drugs. A key enzyme in this system is the bi-functional DNA polymerase known as DNA polymerase Beta (Pol Beta). The following is a homogeneous kinetic assay to study the primer extension and strand-displacement reaction catalyzed by pol beta.
A stepwise description of the 1536-well assay is shown in next Table. Three microliters of reagents (buffer in column 3 and 4 as negative control and 10 nM Pol beta in columns 1, 2, and 5-48) was dispensed into 1,536-well black solid-bottomed plate. Compounds (23 nL) were transferred via Kalypsys pin tool equipped with 1536-pin array (10 nL slotted pins, V&P Scientific, San Diego, CA). The plates were incubated for 15 min at room temperature, and 1 uL substrate (50 nM final concentration) were added to start the reaction and immediately read at 0 min read on Viewlux reader. The plate were further incubated for 10 min at room temperature, and then read on Viewlux again. Throughout the screen, reagent bottle and all liquid lines were chilled and made light-tight to minimize reagent degradation. All screening operations were performed on a fully integrated robotic system (Kalypsys, San Diego, CA) containing one RX-130 and two RX-90 anthropomorphic robotic arms (Staubli, Duncan, SC). Library plates were screened starting from the lowest and proceeding to the highest concentration, and a double-dipping step of the highest concentration was required to access higher concentrations of compounds. Vehicle-only plates, with DMSO being pin-transferred to the entire column 5-48 compound area, were inserted uniformly at the beginning and the end of each library in order to monitor for and record any shifts in the background, which can be affected by reagent dispensers or loss in enzyme activity overtime. Screening data were corrected, normalized, and concentration-effect relationships were derived by using publicly-available curve fitting algorithms developed in-house (http://ncgc.nih.gov/pub/openhts). A four parameter Hill equation was fitted to the concentration-response data by minimizing the residual error between the modeled and observed responses.
On the % scale 0 is the no-effect control and ±100 the full control effect; potency means the concentration at half of the fitted maximal effect.

Row | Compound | activity change, negative = inhibition | Potency
1 | CCOc1ccc(NC(=O)c2cc(S(=O)(=O)N3CCCC3)c[nH]2)cc1 | 2.74% (inactive) | 
2 | COc1cc(OC)cc(C(=O)OCC(=O)Nc2ccc(F)cc2F)c1 | -0.999% (inactive) | 
3 | COc1ccc(NC(=S)NCc2cccs2)c(OC)c1 | 0.939% (inactive) | 
4 | COc1cc(/C=C2/C(=O)NN(c3ccc(F)cc3)C2=O)cc([N+](=O)[O-])c1O | -29.4% (inactive) | 
5 | CCc1nc2ccccc2n(CCOCCOCCn2c(=O)c(CC)nc3ccccc32)c1=O |  | 35.5 µM (active)
6 | COc1cccc(OCc2nnc3n2N=C(c2ccccc2)C(CC(=O)O)S3)c1 (configuration not stated) | 1.71% (inactive) | 
7 | CC(C)c1ccc2oc(-c3cc(NC(=O)c4cccs4)ccc3Cl)nc2c1 | 1.78% (inactive) | 
8 | C=Cc1ccc(Cn2c(C(=O)O)c(CNC3CCCC3)c3ccc(C)cc32)cc1 | -0.255% (inactive) | 
9 | Cc1cccc(NC(=O)CSc2nnc(-c3ccco3)o2)c1 | 2.85% (inactive) | 
10 | CCC(C)NC(=O)C1c2ccccc2Oc2ccccc21 (configuration not stated) | -7.44% (inactive) | 
11 | COc1ccc(OC)c(NC(=O)Cc2cccs2)c1 |  | 50.1 µM (active)
12 | CCC(=O)N1c2ccc(S(=O)(=O)NCc3ccco3)cc2CC1C (configuration not stated) |  | 0.398 µM (active)
13 | COc1cccc(Cn2c(SCc3ccc(C(=O)N4CCC(C)CC4)cc3)nc3ccncc32)c1 | 0.534% (inactive) | 
14 | O=S(=O)(NCC1OCCc2ccccc21)c1ccccc1 (configuration not stated) | -16.7% (inactive) | 
15 | Clc1ccccc1CSc1nnc(-c2ccco2)c(-c2ccco2)n1 |  | 4.47 µM (active)
16 | O=c1oc(-c2ccco2)nc2sc3c(c12)CCCCC3 | 3.53% (inactive) | 
17 | Cc1cccc(N2CCN(S(=O)(=O)c3ccc4[nH]c(=O)c(=O)[nH]c4c3)CC2C)c1 (configuration not stated) |  | 25.1 µM (active)
18 | O=C(CC1N=C2c3ccccc3N=C(SCc3ccc(F)cc3)N2C1=O)NCc1cccs1 (configuration not stated) | 2.97% (inactive) | 
19 | CSc1ccc(CCNC(=O)c2cnn(-c3ccccc3)c2-n2cccc2)cc1 | -27.9% (inactive) | 
20 | O=C(c1ccc(C(F)(F)F)cc1)C1CCCN(C(=O)c2csnn2)C1 (configuration not stated) | 3.97% (inactive) | 
21 | CCN(CC)C(=O)CSc1nc2ccsc2c(=O)n1Cc1ccccc1Cl | -18.1% (inactive) | 
22 | COc1ccc(S(=O)(=O)NCc2cccn2Cc2cccc(C)c2)cc1Cl | -0.864% (inactive) | 
23 | Cc1ccc(Cn2c(C)nc3c(c2=O)c2nc4ccccc4nc2n3Cc2ccco2)cc1 |  | 10 µM (active)
24 | COc1cc(NC(=O)CN2CCN(S(=O)(=O)c3ccc(Br)cc3)CC2)cc(OC)c1 | 2.24% (inactive) | 
25 | O=C(Nc1ccc(Oc2ccccc2)cc1)C1CCN(S(=O)(=O)c2ccc(Cl)cc2)CC1 | 0.848% (inactive) | 
26 | O=C(CSC1=NCCS1)Nc1nc(-c2ccccc2)cs1 | 16.3% (inactive) | 
27 | Cc1cc(C)cc(N(CC(=O)NCCSCc2ccco2)S(C)(=O)=O)c1 | 0.739% (inactive) | 
